In PubChem BioAssay AID687001 (Broad Institute, 2013):
Measured potencies and affinities stand elsewhere. Active and inactive are the calls of the source.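 How the source made its calls: active means signal-lowering compounds whose fitted half-maximal concentration is at or below twice the top tested dose in every run; inconclusive means runs disagree, flat 30 to 70% inhibition, or poor curve fit; inactive means the rest.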

target: Protein S100-A4 (Homo sapiens) (UniProt P26447); assay: human S100A4 peptide interaction inhibition curves – biochemical, fluorescence polarization, cherry-picked hits, dose response (AID 687001); settings: FP, S100A4/TAMRA-myosin IIA peptide binding; series mostly up to 11 µM
Sequence (P26447 whole entry, looked up): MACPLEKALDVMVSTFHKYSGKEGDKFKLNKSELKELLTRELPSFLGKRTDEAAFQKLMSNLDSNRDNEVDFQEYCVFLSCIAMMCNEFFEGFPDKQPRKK

SMILES | outcome
COc1ccccc1N(C)S(=O)(=O)c1ccc(C(=O)NCC2CCCCC2)cc1 | inactive
CCCNC(=O)[C@@H]1[C@@H](CO)[C@@H]2Cn3c(cccc3=O)[C@H]1N2CCC(F)(F)F | inactive
NC(=O)c1nsc(C(=O)N(c2ccccc2F)C(C(=O)NCc2ccccc2)c2ccc(O)cc2)c1N (centres undefined) | inactive
CCOC(=O)C1=C(c2ccccc2)NC(=O)NC1c1cc(OC)c(OC)c(OC)c1 (centres undefined) | inactive
Cn1cnc(S(=O)(=O)N2C[C@H](O)COC[C@@H]3O[C@H](CC(=O)NC4CCCC4)CC[C@H]32)c1 | inactive
CCCCCC(=O)Nc1ncc2c(n1)CC(c1cccs1)CC2=O (centres undefined) | inactive
O=C(NCCS(=O)(=O)NCCc1ccccc1)c1ccccc1 | inactive
COC(=O)Cc1c(C)nc(SCc2ccccc2)[nH]c1=O | inactive
O=C(O)c1cccc(C(=O)O)c1S(=O)Cc1ccccc1 (centres undefined) | inactive
CNC[C@@H]1OCCCC[C@H](C)Oc2ccc(NS(C)(=O)=O)cc2C(=O)N([C@@H](C)CO)C[C@@H]1C | inactive
O=C(C[C@H]1C=C[C@H](NC(=O)CCN2CCCCC2)[C@H](CO)O1)Nc1nccs1 | inactive
COCCn1c(SCC(=O)Nc2ccc(NC(C)=O)cc2)nc2ccccc2c1=O | inactive
O=C1CCCn2cc(nn2)COC[C@@H](Cc2ccccc2)N1 | inactive
Cc1ccccc1CN1CCC(n2nccc2NC(=O)CCOc2ccccc2)CC1 | inactive
CCN(C[C@H]1[C@H](c2ccccc2)[C@H](CO)N1C(C)=O)C(=O)c1ccccn1 | inactive
COc1cccc(NC(=O)N[C@@H]2C=C[C@@H](CC(=O)NCc3ccncn3)O[C@@H]2CO)c1 | inactive
CCOC1=C2[C@H](c3ccccc3)N(S(=O)(=O)c3ccc(C)cc3)C(C(C)(C)C)[C@H]2C(C#N)(C#N)C(C#N)(C#N)C1 (some centres undefined) | inactive
CO[C@@H]1CC[C@H]2CCOc3c(C#N)cccc3C(=O)N(C)C[C@H](C)C(=O)N(C)C[C@H]1O2 | inactive
Cc1nn(-c2ccc(N3CCOCC3)nn2)c(C)c1CCC(=O)N1CCN(C)CC1 | inactive
CCC(=O)N1CCC(C)(C(=O)NCc2ccc(F)cc2)C1 (centres undefined) | inactive

SMILES | outcome
Cc1cc2cc(C#N)c(N3CCOCC3)nc2cc1Cl | inactive
CCCc1cc(C(=O)Nc2cccc3ccccc23)n(C)n1 | inactive
CCOCCn1ccc2c(OCC(=O)Nc3ccccc3OC)cccc2c1=O | inactive
O=C(COC(=O)C1CC1)NCCc1ccccc1 | inactive
C[C@@H]1CN([C@H](C)CO)S(=O)(=O)c2ccc(-c3cccnc3)cc2O[C@@H]1CN(C)C(=O)CC1CC1 | inactive
CCOC(=O)N1CCN(C(=O)COc2ccc3oc4c(c3c2)CCCC4)CC1 | inactive
O=C(COC(=O)/C=C/c1ccc(Br)o1)Nc1ccc2[nH]c(=O)[nH]c2c1 | inactive
COC(=O)[C@]12CCCCC=C1N(Cc1ccc(Cl)cc1Cl)C(=O)[C@H](CC(=O)N1CCCC1)C2 | inactive
O=C(Nc1ccc2ccccc2c1)c1ccccc1Cl | inactive
COCCCNC(=O)c1ccc2sc([C@@H]3O[C@H](CO)[C@H](O)[C@H](O)[C@H]3O)nc2c1 | inactive
O=C(Nc1cccc(Cl)c1)N[C@H]1CC[C@H](CCNC(=O)C2CCCC2)O[C@H]1CO | inactive
Cc1noc(C)c1NC(=O)Nc1ccc2c(c1)C(=O)N([C@H](C)CO)C[C@@H](C)[C@@H](CN(C)S(=O)(=O)c1ccc(Cl)cc1)OCCCC[C@H](C)O2 | inactive
Cc1cc(C)nc(NC(=O)CCN2C(=O)c3ccccc3S2(=O)=O)n1 | inactive
OC(CNC1CCCCCC1)COc1cccc2ccccc12 (centres undefined) | inactive
C[C@H]1CCCCO[C@H](CN(C)Cc2ccc(C(F)(F)F)cc2)[C@@H](C)CN([C@@H](C)CO)C(=O)c2cc(NC(=O)Nc3ccc4c(c3)OCO4)ccc2O1 | inactive
CC1CC(C)CN(CCCNC(=O)c2cc3c(s2)-c2ccccc2OC3)C1 (centres undefined) | inactive
COc1ccc2c3c(n(C)c2c1)[C@@H](CO)N(C(=O)Nc1ccc(F)cc1)CC31CCN(C)CC1 | inactive
COCc1cc(=O)[nH]c(SCC(=O)N2CCOCC2)n1 | inactive
CCOC(=O)N1CCN(S(=O)(=O)c2ccc(C)c(C(=O)NC3CCCCC3)c2)CC1 | inactive
